Test results published in the supplement of paper PMC6378613.

Chain of UniProt Q16832 (Q16832 whole entry, looked up): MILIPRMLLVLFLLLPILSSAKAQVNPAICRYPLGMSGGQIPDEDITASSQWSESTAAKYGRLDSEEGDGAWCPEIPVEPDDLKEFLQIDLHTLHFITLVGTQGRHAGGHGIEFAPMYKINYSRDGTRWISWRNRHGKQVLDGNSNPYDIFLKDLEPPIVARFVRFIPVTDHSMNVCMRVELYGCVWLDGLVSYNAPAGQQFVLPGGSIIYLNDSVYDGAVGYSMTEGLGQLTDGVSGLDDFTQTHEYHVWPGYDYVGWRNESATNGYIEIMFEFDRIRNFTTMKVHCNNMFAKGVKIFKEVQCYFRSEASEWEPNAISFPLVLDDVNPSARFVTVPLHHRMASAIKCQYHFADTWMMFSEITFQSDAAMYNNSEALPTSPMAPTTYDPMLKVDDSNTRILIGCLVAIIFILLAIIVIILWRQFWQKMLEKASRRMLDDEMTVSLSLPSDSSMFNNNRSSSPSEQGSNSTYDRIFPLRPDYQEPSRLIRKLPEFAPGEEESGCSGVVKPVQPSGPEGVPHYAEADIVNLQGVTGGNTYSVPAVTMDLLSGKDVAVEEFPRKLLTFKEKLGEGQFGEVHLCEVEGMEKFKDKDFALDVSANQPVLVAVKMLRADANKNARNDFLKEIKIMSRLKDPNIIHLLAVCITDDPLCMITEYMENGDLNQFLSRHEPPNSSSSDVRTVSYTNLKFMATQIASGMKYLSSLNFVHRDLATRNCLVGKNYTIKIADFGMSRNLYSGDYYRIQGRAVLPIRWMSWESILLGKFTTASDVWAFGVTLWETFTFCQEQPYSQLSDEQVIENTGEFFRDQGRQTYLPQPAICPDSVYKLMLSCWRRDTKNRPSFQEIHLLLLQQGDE
Chain of UniProt Q14680 (Q14680 whole entry, looked up): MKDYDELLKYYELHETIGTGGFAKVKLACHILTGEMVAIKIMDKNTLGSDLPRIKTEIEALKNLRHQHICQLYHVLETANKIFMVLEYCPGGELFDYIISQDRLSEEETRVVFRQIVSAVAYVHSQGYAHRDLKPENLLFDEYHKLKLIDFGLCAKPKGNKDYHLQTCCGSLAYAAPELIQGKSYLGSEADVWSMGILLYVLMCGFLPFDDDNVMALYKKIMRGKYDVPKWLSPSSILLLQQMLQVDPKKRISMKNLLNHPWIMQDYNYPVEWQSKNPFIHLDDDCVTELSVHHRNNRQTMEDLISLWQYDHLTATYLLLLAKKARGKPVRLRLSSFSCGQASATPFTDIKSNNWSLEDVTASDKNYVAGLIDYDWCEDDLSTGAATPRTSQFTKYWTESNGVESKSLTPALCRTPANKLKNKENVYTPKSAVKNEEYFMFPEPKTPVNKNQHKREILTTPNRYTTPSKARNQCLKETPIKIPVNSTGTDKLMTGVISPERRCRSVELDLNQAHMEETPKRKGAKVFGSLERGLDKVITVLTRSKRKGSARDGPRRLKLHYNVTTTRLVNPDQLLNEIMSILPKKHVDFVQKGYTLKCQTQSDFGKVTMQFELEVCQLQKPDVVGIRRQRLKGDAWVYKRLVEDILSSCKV
Chain of UniProt Q13177 (Q13177 whole entry, looked up): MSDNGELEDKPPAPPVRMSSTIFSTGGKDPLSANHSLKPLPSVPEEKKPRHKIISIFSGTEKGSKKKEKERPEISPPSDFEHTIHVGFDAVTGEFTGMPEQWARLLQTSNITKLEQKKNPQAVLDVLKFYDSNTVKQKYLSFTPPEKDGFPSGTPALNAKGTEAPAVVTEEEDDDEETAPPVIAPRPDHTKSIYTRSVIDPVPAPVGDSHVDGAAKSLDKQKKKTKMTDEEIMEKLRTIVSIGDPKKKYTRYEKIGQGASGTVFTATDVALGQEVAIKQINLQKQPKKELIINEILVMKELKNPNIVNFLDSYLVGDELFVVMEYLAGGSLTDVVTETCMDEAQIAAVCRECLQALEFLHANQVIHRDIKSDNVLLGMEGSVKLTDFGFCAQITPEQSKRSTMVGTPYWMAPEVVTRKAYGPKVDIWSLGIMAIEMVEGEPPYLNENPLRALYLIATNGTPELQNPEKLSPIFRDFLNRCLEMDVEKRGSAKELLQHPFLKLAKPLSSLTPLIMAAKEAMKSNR
Chain of UniProt Q6IQ55 (Q6IQ55 whole entry, looked up): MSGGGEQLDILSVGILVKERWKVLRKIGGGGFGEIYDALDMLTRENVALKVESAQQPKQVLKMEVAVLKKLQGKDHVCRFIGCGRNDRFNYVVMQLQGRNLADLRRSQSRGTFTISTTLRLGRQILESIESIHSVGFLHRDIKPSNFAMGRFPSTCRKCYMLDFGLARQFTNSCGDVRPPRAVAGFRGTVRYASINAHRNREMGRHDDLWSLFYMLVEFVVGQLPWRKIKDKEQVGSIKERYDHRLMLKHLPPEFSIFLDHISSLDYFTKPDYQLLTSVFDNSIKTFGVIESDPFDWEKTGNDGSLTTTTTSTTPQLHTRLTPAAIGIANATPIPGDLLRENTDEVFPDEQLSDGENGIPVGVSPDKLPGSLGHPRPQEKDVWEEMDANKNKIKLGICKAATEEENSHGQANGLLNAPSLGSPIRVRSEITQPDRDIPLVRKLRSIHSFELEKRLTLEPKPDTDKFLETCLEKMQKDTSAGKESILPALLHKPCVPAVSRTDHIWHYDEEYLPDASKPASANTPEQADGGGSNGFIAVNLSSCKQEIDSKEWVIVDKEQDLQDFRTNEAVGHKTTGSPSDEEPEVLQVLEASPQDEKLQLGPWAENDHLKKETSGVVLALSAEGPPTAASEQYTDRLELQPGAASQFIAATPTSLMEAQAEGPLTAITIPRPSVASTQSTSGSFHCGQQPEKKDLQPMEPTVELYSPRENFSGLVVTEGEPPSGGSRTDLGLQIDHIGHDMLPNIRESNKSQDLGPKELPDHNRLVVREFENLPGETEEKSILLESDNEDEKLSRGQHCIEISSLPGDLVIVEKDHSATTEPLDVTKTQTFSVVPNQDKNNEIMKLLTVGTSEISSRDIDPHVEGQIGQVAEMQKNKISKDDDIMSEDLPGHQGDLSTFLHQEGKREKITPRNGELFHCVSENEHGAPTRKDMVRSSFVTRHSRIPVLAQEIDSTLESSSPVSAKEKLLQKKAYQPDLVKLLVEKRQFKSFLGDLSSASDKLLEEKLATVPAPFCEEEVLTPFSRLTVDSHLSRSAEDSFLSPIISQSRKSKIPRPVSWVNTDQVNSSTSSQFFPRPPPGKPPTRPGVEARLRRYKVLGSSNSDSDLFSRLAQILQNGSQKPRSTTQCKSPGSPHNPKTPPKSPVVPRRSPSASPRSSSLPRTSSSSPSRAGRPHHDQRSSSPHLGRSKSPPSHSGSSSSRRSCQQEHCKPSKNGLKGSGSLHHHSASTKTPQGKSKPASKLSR
Chain of UniProt Q9HBH9 (Q9HBH9 whole entry, looked up): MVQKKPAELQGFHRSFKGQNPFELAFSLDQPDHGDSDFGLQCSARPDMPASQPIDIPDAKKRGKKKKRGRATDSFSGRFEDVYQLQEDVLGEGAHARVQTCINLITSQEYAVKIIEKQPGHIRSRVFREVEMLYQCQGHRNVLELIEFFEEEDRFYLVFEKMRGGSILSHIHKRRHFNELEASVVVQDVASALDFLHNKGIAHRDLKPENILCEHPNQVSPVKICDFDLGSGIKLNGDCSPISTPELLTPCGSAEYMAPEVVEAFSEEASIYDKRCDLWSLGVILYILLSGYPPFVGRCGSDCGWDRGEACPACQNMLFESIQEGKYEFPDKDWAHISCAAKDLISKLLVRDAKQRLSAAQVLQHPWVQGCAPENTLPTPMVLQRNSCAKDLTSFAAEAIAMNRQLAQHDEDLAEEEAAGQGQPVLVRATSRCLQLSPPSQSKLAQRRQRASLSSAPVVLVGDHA
Chain of UniProt P33981 (P33981 whole entry, looked up): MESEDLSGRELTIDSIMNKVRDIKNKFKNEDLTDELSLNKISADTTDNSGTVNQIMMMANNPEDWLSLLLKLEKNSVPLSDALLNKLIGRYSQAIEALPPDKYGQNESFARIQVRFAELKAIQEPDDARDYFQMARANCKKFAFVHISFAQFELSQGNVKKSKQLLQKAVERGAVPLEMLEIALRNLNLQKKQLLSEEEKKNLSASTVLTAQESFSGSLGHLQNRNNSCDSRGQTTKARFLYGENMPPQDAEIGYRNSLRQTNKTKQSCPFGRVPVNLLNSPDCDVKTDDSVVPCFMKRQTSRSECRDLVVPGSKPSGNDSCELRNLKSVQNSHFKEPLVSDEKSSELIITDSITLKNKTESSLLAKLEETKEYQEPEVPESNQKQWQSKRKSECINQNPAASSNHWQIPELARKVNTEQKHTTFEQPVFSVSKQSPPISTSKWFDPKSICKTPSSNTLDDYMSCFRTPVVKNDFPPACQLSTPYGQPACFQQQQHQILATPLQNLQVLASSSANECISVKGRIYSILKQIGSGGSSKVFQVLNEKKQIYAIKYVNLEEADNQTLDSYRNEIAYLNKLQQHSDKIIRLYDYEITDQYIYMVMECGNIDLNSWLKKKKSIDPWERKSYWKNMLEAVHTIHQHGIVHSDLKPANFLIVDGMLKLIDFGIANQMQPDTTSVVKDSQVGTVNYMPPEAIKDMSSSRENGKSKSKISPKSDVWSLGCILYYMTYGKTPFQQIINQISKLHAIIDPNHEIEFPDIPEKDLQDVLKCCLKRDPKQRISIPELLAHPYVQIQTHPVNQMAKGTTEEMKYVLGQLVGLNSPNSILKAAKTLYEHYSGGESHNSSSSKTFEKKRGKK
Chain of UniProt Q9BUB5 (Q9BUB5 whole entry, looked up): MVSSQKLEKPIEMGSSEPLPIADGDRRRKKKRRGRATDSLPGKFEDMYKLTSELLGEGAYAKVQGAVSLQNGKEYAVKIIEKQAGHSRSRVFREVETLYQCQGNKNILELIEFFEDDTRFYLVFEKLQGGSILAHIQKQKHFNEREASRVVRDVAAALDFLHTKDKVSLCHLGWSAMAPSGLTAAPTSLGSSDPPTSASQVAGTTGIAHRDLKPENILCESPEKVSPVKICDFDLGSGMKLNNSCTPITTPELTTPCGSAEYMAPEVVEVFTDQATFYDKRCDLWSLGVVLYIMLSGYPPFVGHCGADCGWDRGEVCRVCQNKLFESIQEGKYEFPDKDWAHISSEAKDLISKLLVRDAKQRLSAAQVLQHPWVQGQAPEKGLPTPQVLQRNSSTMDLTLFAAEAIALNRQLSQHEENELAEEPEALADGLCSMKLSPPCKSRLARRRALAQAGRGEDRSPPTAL

The targets below were run with Cc1ccc(-c2ccc3c(ccc4sc5c(c43)NC[C@@H](C)NC5=O)n2)cn1 (assay: kinase activity remaining relative to vehicle control; higher = less inhibition). Settings: inhibitor concentration 0.1 µM.
Method: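 In vitro radiometric kinase profiling of the MK2 inhibitor PF-3644022 at 0.1, 1 and 10 µM against a panel of kinases (MRC International Centre for Kinase Profiling, Dundee). Read-out is % kinase activity remaining relative to the vehicle control, mean of n=2.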
SIK2 (UniProt Q9H0K1) gave a kinase activity remaining of 99%. Work on HER4 (UniProt Q15303) yielded a kinase activity remaining of 92%. MKK2 (UniProt P36507) showed a kinase activity remaining of 113%. With SYK (UniProt P43405) the kinase activity remaining was 94%. Target MARK1 (UniProt Q9P0L2) has a kinase activity remaining of 116%. For MNK1 (UniProt Q9BUB5), the kinase activity remaining was 105%. For PIM1 (UniProt P11309), the kinase activity remaining was 93%. In the case of TTK (UniProt P33981), the kinase activity remaining is reported as 117%. For MAPKAP-K3, the kinase activity remaining was 114%. Work on TTBK2 (UniProt Q6IQ55) yielded a kinase activity remaining of 122%. Target HIPK3 (UniProt Q9H422) has a kinase activity remaining of 112%. In the case of TSSK1 (UniProt Q9BXA7), the kinase activity remaining is reported as 97%. MARK3 (UniProt P27448) was tested, and the kinase activity remaining was 113%. Work on CAMKK beta yielded a kinase activity remaining of 107%. IKK beta was tested, and the kinase activity remaining was 115%. For EPH-A4, the kinase activity remaining was 99%. Target PKA has a kinase activity remaining of 109%. With NUAK1 (UniProt O60285) the kinase activity remaining was 112%. With PKB alpha (UniProt P31749) the kinase activity remaining was 109%. With MELK (UniProt Q14680) the kinase activity remaining was 123%. OSR1 (UniProt Q8TAX0) showed a kinase activity remaining of 113%. For MNK2 (UniProt Q9HBH9), the kinase activity remaining was 111%. PHK showed a kinase activity remaining of 110%. For CHK2 (UniProt O96017), the kinase activity remaining was 112%. For PAK4 (UniProt O96013), the kinase activity remaining was 103%. For p38 alpha MAPK, the kinase activity remaining was 94%. DDR2 (UniProt Q16832) showed a kinase activity remaining of 105%. In the case of STK33 (UniProt Q9BYT3), the kinase activity remaining is reported as 105%. With GSK3 beta the kinase activity remaining was 126%. In the case of EPH-B2, the kinase activity remaining is reported as 99%. For MKK6 (UniProt P52564), the kinase activity remaining was 95%. MAP4K5 (UniProt Q9Y4K4) showed a kinase activity remaining of 111%. PAK2 (UniProt Q13177) was tested, and the kinase activity remaining was 102%.

Same assay, conditions: inhibitor concentration 1 µM
In the case of SIK2 (UniProt Q9H0K1), the kinase activity remaining is reported as 86%. Work on HER4 (UniProt Q15303) yielded a kinase activity remaining of 105%. MKK2 (UniProt P36507) gave a kinase activity remaining of 108%. SYK (UniProt P43405) showed a kinase activity remaining of 98%. MARK1 (UniProt Q9P0L2) was tested, and the kinase activity remaining was 107%. Target MNK1 (UniProt Q9BUB5) has a kinase activity remaining of 103%. With PIM1 (UniProt P11309) the kinase activity remaining was 58%. TTK (UniProt P33981) showed a kinase activity remaining of 101%. Target MAPKAP-K3 has a kinase activity remaining of 62%. TTBK2 (UniProt Q6IQ55) was tested, and the kinase activity remaining was 122%. With HIPK3 (UniProt Q9H422) the kinase activity remaining was 108%. TSSK1 (UniProt Q9BXA7) showed a kinase activity remaining of 85%. MARK3 (UniProt P27448) was tested, and the kinase activity remaining was 115%. In the case of CAMKK beta, the kinase activity remaining is reported as 87%. IKK beta was tested, and the kinase activity remaining was 109%. EPH-A4 showed a kinase activity remaining of 103%. PKA was tested, and the kinase activity remaining was 119%. With NUAK1 (UniProt O60285) the kinase activity remaining was 102%. For PKB alpha (UniProt P31749), the kinase activity remaining was 97%. For MELK (UniProt Q14680), the kinase activity remaining was 102%. OSR1 (UniProt Q8TAX0) was tested, and the kinase activity remaining was 112%. In the case of MNK2 (UniProt Q9HBH9), the kinase activity remaining is reported as 51%. PHK was tested, and the kinase activity remaining was 91%. For CHK2 (UniProt O96017), the kinase activity remaining was 51%. PAK4 (UniProt O96013) showed a kinase activity remaining of 88%. Target p38 alpha MAPK has a kinase activity remaining of 94%. DDR2 (UniProt Q16832) was tested, and the kinase activity remaining was 101%. Work on STK33 (UniProt Q9BYT3) yielded a kinase activity remaining of 83%. GSK3 beta showed a kinase activity remaining of 99%. EPH-B2 gave a kinase activity remaining of 110%. Work on MKK6 (UniProt P52564) yielded a kinase activity remaining of 98%. Work on MAP4K5 (UniProt Q9Y4K4) yielded a kinase activity remaining of 108%. PAK2 (UniProt Q13177) showed a kinase activity remaining of 103%.

Same assay, conditions: inhibitor concentration 10 µM
Target SIK2 (UniProt Q9H0K1) has a kinase activity remaining of 77%. Work on HER4 (UniProt Q15303) yielded a kinase activity remaining of 99%. MKK2 (UniProt P36507) was tested, and the kinase activity remaining was 79%. Target SYK (UniProt P43405) has a kinase activity remaining of 82%. MARK1 (UniProt Q9P0L2) gave a kinase activity remaining of 93%. For MNK1 (UniProt Q9BUB5), the kinase activity remaining was 83%. In the case of PIM1 (UniProt P11309), the kinase activity remaining is reported as 17%. In the case of TTK (UniProt P33981), the kinase activity remaining is reported as 84%. With MAPKAP-K3 the kinase activity remaining was 30%. TTBK2 (UniProt Q6IQ55) showed a kinase activity remaining of 103%. HIPK3 (UniProt Q9H422) was tested, and the kinase activity remaining was 96%. With TSSK1 (UniProt Q9BXA7) the kinase activity remaining was 89%. MARK3 (UniProt P27448) was tested, and the kinase activity remaining was 110%. Work on CAMKK beta yielded a kinase activity remaining of 28%. With IKK beta the kinase activity remaining was 101%. Work on EPH-A4 yielded a kinase activity remaining of 78%. PKA showed a kinase activity remaining of 108%. NUAK1 (UniProt O60285) was tested, and the kinase activity remaining was 58%. Work on PKB alpha (UniProt P31749) yielded a kinase activity remaining of 98%. With MELK (UniProt Q14680) the kinase activity remaining was 77%. OSR1 (UniProt Q8TAX0) gave a kinase activity remaining of 118%. For MNK2 (UniProt Q9HBH9), the kinase activity remaining was 26%. In the case of PHK, the kinase activity remaining is reported as 86%. For CHK2 (UniProt O96017), the kinase activity remaining was 9%. With PAK4 (UniProt O96013) the kinase activity remaining was 82%. p38 alpha MAPK gave a kinase activity remaining of 83%. DDR2 (UniProt Q16832) was tested, and the kinase activity remaining was 91%. STK33 (UniProt Q9BYT3) gave a kinase activity remaining of 38%. Work on GSK3 beta yielded a kinase activity remaining of 88%. In the case of EPH-B2, the kinase activity remaining is reported as 111%. With MKK6 (UniProt P52564) the kinase activity remaining was 91%. MAP4K5 (UniProt Q9Y4K4) was tested, and the kinase activity remaining was 61%. PAK2 (UniProt Q13177) showed a kinase activity remaining of 93%.
